Data reported in PubChem BioAssay AID1159580 (chemical genetic matrix, 2015).
Values joined by “and” are separate entries in the source; they are usually repeats but may differ in a detail not shown here. Equal values may be shown once. The whole screen tested about 5,500 compounds, of which about 2,000 (36%) were called active. Roughly 18% stayed inconclusive and do not appear here. Rule as the data show it: active = normalized growth mostly below about 0.91 (no sharp cut-off); inconclusive = no clear call, values can overlap the other calls; inactive = mostly above about 0.92. Some of the results follow.

Assay: chemical genetic growth profiling, strain panel (AID 1159580);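 also: tested at 20 µM; growth read once vehicle control cultures reached saturation at 30 °C; 1 = growth at the plate median or of vehicle wells; lower values mean less growth of the strain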
Conditions: S. cerevisiae deletion strains, growth OD

Measured: normalized growth

c1ccc2c(CC3=NCCN3)cccc2c1
inactive: locus YAL013W, strain DEP1, hits give low values 1.01 | locus YAL021C, strain ccr4, hits give low values 0.944 | locus YAL026C, strain drs2, hits give low values 0.982 | locus YAL030W, strain snc1, hits give low values 0.986 | locus YBL061C, strain skt5, hits give low values 0.985 | locus YBR009C, strain hhf1, hits give low values 0.987 | locus YBR021W, strain FUR4, hits give low values 0.999 | locus YBR023C, strain chs3, hits give low values 0.984 | locus YBR171W, strain sec66, hits give low values 0.976 | locus YBR229C, strain ROT2, hits give low values 1.01 | locus YBR231C, strain swc5, hits give low values 0.985 | locus YBR279W, strain paf1, hits give low values 0.99 | locus YCL011C, strain gbp2, hits give low values 0.97 | locus YCL016C, strain dcc1, hits give low values 0.996 | locus YCL029C, strain bik1, hits give low values 1.03 | locus YCL061C, strain MRC1, hits give low values 0.981 | locus YCL069W, strain vba3, hits give low values 0.955 | locus YCR088W, strain abp1, hits give low values 0.98 | locus YDL005C, strain med2, hits give low values 0.962 | locus YDL035C, strain GPR1, hits give low values 1.01 | locus YDL040C, strain nat1, hits give low values 0.971 | locus YDL074C, strain BRE1, hits give low values 1.01 | locus YDL101C, strain DUN1, hits give low values 1.01 | locus YDL134C, strain PPH21, hits give low values 1.01 | locus YDL185W, strain tfp1, hits give low values 1.01 | locus YDL192W, strain arf1, hits give low values 1.02 | locus YDR001C, strain nth1, hits give low values 0.99 | locus YDR069C, strain doa4, hits give low values 0.947 | locus YDR101C, strain arx1, hits give low values 1.02 | locus YDR137W, strain rgp1, hits give low values 0.985 | locus YDR150W, strain NUM1, hits give low values 1.01 | locus YDR159W, strain sac3, hits give low values 0.958 | locus YDR162C, strain NBP2, hits give low values 1 | locus YDR195W, strain ref2 0.96 | locus YDR297W, strain sur2, hits give low values 0.975 | locus YDR318W, strain mcm21, hits give low values 1.02 | locus YDR334W, strain swr1, hits give low values 0.958 | locus YDR335W, strain msn5, hits give low values 0.981 | locus YDR388W, hits give low values 1.02 | locus YDR392W, strain spt3, hits give low values 0.863 | locus YDR502C, strain sam2, hits give low values 1.02 | locus YEL003W, strain gim4, hits give low values 0.945 | locus YEL037C, strain rad23, hits give low values 0.964 | locus YEL061C, strain CIN8 (second series), hits give low values 0.965 | locus YEL061C, strain CIN8, hits give low values 1.01 | locus YER015W, strain faa2, hits give low values 0.959 | locus YER016W, strain bim1, hits give low values 0.979 | locus YER110C, hits give low values 1.02 | locus YER111C, strain swi4, hits give low values 0.968 | locus YER155C, strain BEM2 (second series), hits give low values 0.98 | locus YER155C, strain BEM2, hits give low values 1 | locus YER167W, strain BCK2, hits give low values 1.02 | locus YFR010W, strain ubp6, hits give low values 0.96 | locus YGL078C, strain dbp3, hits give low values 1.02 | locus YGL086W, strain mad1, hits give low values 1.01 | locus YGL167C, strain pmr1, hits give low values 0.98 | locus YGL173C, strain kem1, hits give low values 0.976 | locus YGL227W, strain vid30, hits give low values 0.975 | locus YGL240W, strain doc1, hits give low values 0.98 | locus YGL248W, strain PDE1, hits give low values 1.01 | locus YGL253W, strain hxk2, hits give low values 0.98 | locus YGR078C, strain PAC10, hits give low values 1.01 | locus YGR135W, strain pre9, hits give low values 1.02 | locus YGR229C, strain SMI1, hits give low values 1.01 | locus YGR252W, strain gcn5, hits give low values 0.984 | locus YHR013C, strain ard1, hits give low values 0.901 | locus YHR027C, strain rpn1, hits give low values 0.972 | locus YHR030C, strain SLT2, hits give low values 1.01 and 0.973 | locus YHR079C, strain IRE1 (second series), hits give low values 1.02 | locus YHR079C, strain IRE1, hits give low values 0.961 | locus YHR094C, strain hxt1, hits give low values 1.01 | locus YHR129C, strain ARP1, hits give low values 1 | locus YHR142W, strain chs7, hits give low values 0.978 | locus YHR200W, strain rpn10, hits give low values 1.02 | locus YIL066C, strain RNR3, hits give low values 1.01 | locus YIL073C, strain SPO22, hits give low values 1.06 | locus YIL125W, strain kgd1, hits give low values 1.01 | locus YIR030C, strain dcg1, hits give low values 1.03 | locus YJL092W, strain hpr5, hits give low values 0.968 | locus YJL095W, strain BCK1 (second series), hits give low values 0.987 | locus YJL095W, strain BCK1, hits give low values 1.01 and 1 | locus YJL115W, strain asf1, hits give low values 0.976 | locus YJL129C, strain trk1, hits give low values 0.921 | locus YJL134W, strain LCB3, hits give low values 1.01 | locus YJL154C, strain vps35, hits give low values 0.972 | locus YJL164C, strain tpk1, hits give low values 0.978 | locus YJL166W, strain qcr8, hits give low values 0.968 | locus YJL168C, strain set2, hits give low values 1.02 | locus YJL187C, strain SWE1 (second series), hits give low values 1.01 | locus YJL187C, strain SWE1, hits give low values 0.976 | locus YJR043C, strain POL32, hits give low values 1.01 | locus YJR066W, strain TOR1, hits give low values 0.928
